Reference: PubChem BioAssay
“And” between values parts separate entries of the source, which are not always exact repeats. Equal values may be shown once. Inconclusive results are not listed. The source made the active and inactive calls.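 Rule for the calls, unless noted: active = normalized viability below 100% at a tested concentration; inactive = the rest.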

Key:
[1] = stimulators of nuclear beta-catenin in C2C12, primary screen, imaging, WNT3A-conditioned medium, mouse C2C12, NPC library (AID 1117326; in the data active = nuclear beta-catenin stimulation mostly above about 4.2%, no sharp cut-off; inactive = mostly below about 10%); details: stronger effect = higher value
[2] = stimulators of insulin release from INS-1E, primary screen, cell-based, 5 mM glucose, NPC library (AID 1117329;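 active = compound raises insulin release from rat beta cells at 5 mM glucose, no numeric limit stated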); details: rat INS-1E insulin secretion, at 10 µM, stronger effect = higher value
[3] = growth inhibition of GSK3B-pretreated HCT116 cells – cell-based, CellTiter-Glo, 0.2 to 20 µM (AID 1117336;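 active = compounds lowering colon cancer cell viability after pretreatment blocking the GSK3B kinase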); details: HCT116 viability after GSK3B inhibitor, at 20 µM, stronger effect = higher value
[4] = inhibition of endothelial tube formation, primary screen, imaging, VEGF stimulated, CD31 staining, tube area, NPC library (AID 1117340;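 active = compound that reduces growth-factor-driven endothelial tube area in a mixed cell culture, no cutoff stated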); details: VEGF-stimulated ADSC/ECFC co-culture, at 10 µM, stronger effect = higher value
[5] = glucagon-like peptide 1 release enhancers, primary assay, NCI-H716 cell line, NPC library (AID 1117341;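 active = compound raises GLP1 secretion from the human gut endocrine cells, with no numeric limit stated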); details: NCI-H716 cells, at 10 µM, stronger effect = higher value
[6] = HCT116 colon cancer cell growth inhibition, primary screen, CellTiter-Glo luminescence, NPC library (AID 1117342;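 active = compounds that lower survival of HCT116 colon cancer cells in the luminescence readout, no numeric limit stated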); details: at 20 µM (top of the series)
[7] = CellTiter-Glo luminescent readout of SW480 viability loss, NPC library primary (AID 1117343;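 active = compounds that lower viability of the colon cancer cells in the luminescence readout, with no numeric limit stated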); details: CellTiter-Glo luminescence; at 20 µM (top of the series) unless noted
[8] = decreased DLD-1 cellular survival, CellTiter-Glo luminescent readout, NPC compound collection, primary HTS (AID 1117346;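 active = compounds that lower survival of DLD-1 colon cancer cells in the luminescence readout, no cutoff given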); details: DLD-1 viability, CellTiter-Glo luminescence; at 20 µM (top of the series)
[9] = growth inhibition of DIPG glioma cells, dose response, cell-based, SU-DIPG-IV, MIPE4.0, CellTiter-Glo, qHTS (AID 1347063; cut-off not given, nearly all actives have AC50 up to about 30 µM;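 note: compound exposure lasted 48 hours before the viability readout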); details: SU-DIPG-IV viability, CellTiter-Glo ATP luminescence
[10] = viability loss in pontine glioma line – cell-based, SU-DIPG-XXV, MIPE5.0, CellTiter-Glo, qHTS, dose response (AID 1347065; cut-off not given, nearly all actives have AC50 up to about 26 µM;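 note: cells exposed to compound for 48 hours before ATP readout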); details: CellTiter-Glo ATP luminescence
[11] = SU-DIPG-VI glioma cell viability, MIPE4.0 library, CellTiter-Glo luminescence, qHTS (AID 1347066; cut-off not given, nearly all actives have AC50 up to about 30 µM;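 note: cells exposed to compound for 48 hours before readout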); details: CellTiter-Glo ATP luminescence
[12] = JHH-DIPG-1 glioma cell viability, MIPE5.0 library, CellTiter-Glo luminescence, qHTS (AID 1347067; cut-off not given, nearly all actives have AC50 up to about 26 µM;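 note: cells exposed to compound for 48 hours before readout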); details: JHH-DIPG-1 glioma viability, CellTiter-Glo ATP luminescence
[13] = SU-DIPG-XXV glioma cell viability, MIPE5.0 library, qHTS (AID 1347068; cut-off not given, nearly all actives have IC50 up to about 30 µM)
[14] = sensitizers of A549 cells to miR-34 induction, primary screen, imaging, A549 dox-inducible miR-34, nuclei and caspase counts (AID 1347080;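 active = compounds whose cell count with miR-34 switched on is under 0.7 times the count with it off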); details: A549 miR-34 inducible, Hoechst nuclei count, 48 h
[15] = survival rescue of mitochondrial mutant cells in low glucose, primary screen, MELAS cybrids, Rieske KO mouse fibroblasts, CellTiter-Glo (AID 1508586;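 active = mean z-score across replicates of 1.96 or higher in either the MELAS or the Rieske mutant cell line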;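 note: z relative to plate mean and SD of compound and empty wells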)
[16] = viability rescue of complex I mutant cybrids, primary screen, cell-based, galactose medium, ATP luminescence (AID 1645843;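 active = z-score of at least 1.8 in each of two replicates, scored against plate mean and spread of sample wells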;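 note: positive z means more ATP and so rescue of galactose-driven cybrid death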); details: complex I mutant cybrid cells, 72 h, stronger effect = higher value
[17] = growth inhibition of DIPG glioma cells, dose response, cell-based, JHH-DIPG-1, MIPE4.0, CellTiter-Glo, qHTS (AID 1347062; cut-off not given, nearly all actives have AC50 up to about 27 µM); details: JHH-DIPG-1 viability, CellTiter-Glo ATP luminescence
[18] = ovarian cancer cell viability with rucaparib, profiling panel, oncology-focused library, rucaparib conditional (AID 1508598); details: patient-derived ovarian cancer cells, CellTiter-Glo viability, 144 h, stronger effect = lower value
[19] = stronger effect = lower value, cell number ratio, induced over uninduced
[20] = measured here: relative caspase fold change +Dox/-Dox
[21] = measured here: total cells with miR-34 induction, stronger effect = lower value
[22] = measured here: total cells without miR-34 induction
[23] = MELAS cybrid survival, CellTiter-Glo 48 h, stronger effect = higher value
[24] = Rieske KO mouse fibroblast survival, CellTiter-Glo 72 h

Cc1ccccc1C(=O)Nc1ccc(C(=O)N2CCCC(O)c3cc(Cl)ccc32)c(C)c1 (stereo not given)
0.412 and 0.955: fold change [14, 20]
1.4%: nuclear beta-catenin stimulation ([1]; stimulation, at 2 µM)
8090 and 8960: cell count [14, 21]
inactive: nuclear beta-catenin stimulation ([1]; at 10 µM) 3.2% | insulin secretion stimulation [2] 0.15% | tube area decrease [4] 3.5% | GLP1 secretion stimulation [5] 2% | inhibition of viability [6] 38.9% | viability decrease (inhibition) [7] 15.2% | viability decrease (inhibition) [8] 21.9% | outcome [9] | outcome [10] | outcome [11] | outcome [12] | outcome [13] | fold change [14, 19] 0.834 and 0.856 | z-score [15, 23] 0.131 and -0.387 | z-score [16] 0.835
9700 and 10500: cell count [14, 22]
-0.17 and 0.558: z-score [15, 24]
active: viability decrease [3] 52.2%

CN(C)C(=O)COC(=O)Cc1ccc(OC(=O)c2ccc(N=C(N)N)cc2)cc1
0.433: fold change [14, 20]
0.4%: nuclear beta-catenin stimulation ([1]; stimulation, at 2 µM)
8560: cell count [14, 21]
8730: cell count [14, 22]
0.0145: z-score [15, 24]
inactive: nuclear beta-catenin stimulation ([1]; at 10 µM) 1.4% | insulin secretion stimulation [2] -0.35% | viability decrease [3] 16.9% | tube area decrease [4] -11.6% | GLP1 secretion stimulation [5] -0.7% | inhibition of viability [6] 13.5% | viability decrease (inhibition) [7] -4.4% | viability decrease (inhibition) [8] 4.3% | outcome [17] | outcome [10] | outcome [12] | outcome [13] | fold change [14, 19] 0.981 | z-score [15, 23] -0.283

COc1ccc(-c2ccc3cc(C(=O)O)ccc3c2)cc1C12CC3CC(CC(C3)C1)C2
1230 and 1070: cell count [14, 22]
0.947 and 0.282: z-score [15, 24]
inactive: nuclear beta-catenin stimulation ([1]; at 10 µM) 21.9% | insulin secretion stimulation [2] 0.9% | GLP1 secretion stimulation [5] -2.3% | outcome [17] | outcome [9] | outcome [11] | outcome [13] | fold change [14, 19] 1.08 and 1.16 | z-score [15, 23] -0.222 and -1.26
1330 and 1240: cell count [14, 21]
active: viability decrease [3] 118% | tube area decrease [4] 99.5% | inhibition of viability [6] 123% | viability decrease (inhibition) [7] 159% | viability decrease (inhibition) [8] 102%
0.775 and 0.908: fold change [14, 20]
32.2%: nuclear beta-catenin stimulation ([1]; stimulation, at 2 µM)

Cc1cc2c(cc1CC(=O)c1sccc1S(=O)(=O)Nc1onc(C)c1Cl)OCO2
7800: cell count [14, 21]
8950: cell count [14, 22]
inactive: nuclear beta-catenin stimulation ([1]; at 10 µM) 1.6% | insulin secretion stimulation [2] -0.3% | viability decrease [3] 2.7% | tube area decrease [4] -20.9% | GLP1 secretion stimulation [5] 2.9% | inhibition of viability [6] 20.9% | viability decrease (inhibition) [7] 6.8% | viability decrease (inhibition) [8] -17.2% | outcome [10] | fold change [14, 19] 0.871 | z-score [15, 23] -0.207
0.772: fold change [14, 20]
3%: nuclear beta-catenin stimulation ([1]; stimulation, at 2 µM)
active: AC50 [12] 26.3 µM
-0.0127: z-score [15, 24]

Cc1ccc(Nc2nccc(N(C)c3ccc4c(C)n(C)nc4c3)n2)cc1S(N)(=O)=O
4740 and 6080: cell count [14, 21]
1.31 and 0.946: fold change [14, 20]
active: tube area decrease [4] 97.1% | viability decrease (inhibition) [7] 69.3% | AC50 [10] 5.9 µM | AC50 [12] 18.6 µM | viability ([18]; at 0.000305 µM, OCI-C5x cells, with rucaparib 10 µM, 100% = cells with rucaparib alone) 96.4% | viability ([18]; at 0.000305 µM, OCI-C5x cells, without rucaparib) 95.3% | viability ([18]; at 0.000305 µM, OCI-P5x cells, with rucaparib 20 µM, 100% = cells with rucaparib alone) 99% | viability ([18]; at 0.00122 µM, OCI-P5x cells, without rucaparib) 99.5% | viability ([18]; at 0.00488 µM, OCI-C5x cells, without rucaparib) 98.4% | viability ([18]; at 0.00488 µM, OCI-P5x cells, without rucaparib) 99.3% | viability ([18]; at 0.0195 µM, OCI-C5x cells, with rucaparib 10 µM, 100% = cells with rucaparib alone) 98.1% | viability ([18]; at 0.0195 µM, OCI-P5x cells, with rucaparib 20 µM, 100% = cells with rucaparib alone) 97.8% | viability ([18]; at 0.0195 µM, OCI-P5x cells, without rucaparib) 98.3% | viability ([18]; at 0.0781 µM, OCI-P5x cells, with rucaparib 20 µM, 100% = cells with rucaparib alone) 97.9% | viability ([18]; at 0.0781 µM, OCI-P5x cells, without rucaparib) 95.6% | viability ([18]; at 0.313 µM, OCI-C5x cells, without rucaparib) 95.9% | viability ([18]; at 0.313 µM, OCI-P5x cells, without rucaparib) 90.2% | viability ([18]; at 1.25 µM, OCI-C5x cells, without rucaparib) 96.9% | viability ([18]; at 1.25 µM, OCI-P5x cells, with rucaparib 20 µM, 100% = cells with rucaparib alone) 87.9% | viability ([18]; at 1.25 µM, OCI-P5x cells, without rucaparib) 91.3% | viability ([18]; at 5 µM, OCI-P5x cells, with rucaparib 20 µM, 100% = cells with rucaparib alone) 86% | viability ([18]; at 5 µM, OCI-P5x cells, without rucaparib) 86%
1%: nuclear beta-catenin stimulation ([1]; stimulation, at 2 µM)
-0.2 and 1.1: z-score [15, 24]
inactive: nuclear beta-catenin stimulation ([1]; at 10 µM) 5.9% | insulin secretion stimulation [2] 4.9% | viability decrease [3] 20.9% | GLP1 secretion stimulation [5] -3.5% | inhibition of viability [6] 48.8% | viability decrease (inhibition) [8] 14.5% | outcome [17] | outcome [11] | fold change [14, 19] 0.9 and 0.786 | z-score [15, 23] -0.327 and -0.404 | viability ([18]; at 0.000305 µM, OCI-P5x cells, without rucaparib) 100% | viability ([18]; at 0.00122 µM, OCI-C5x cells, with rucaparib 10 µM, 100% = cells with rucaparib alone) 104% | viability ([18]; at 0.00122 µM, OCI-C5x cells, without rucaparib) 106% | viability ([18]; at 0.00122 µM, OCI-P5x cells, with rucaparib 20 µM, 100% = cells with rucaparib alone) 105% | viability ([18]; at 0.00488 µM, OCI-C5x cells, with rucaparib 10 µM, 100% = cells with rucaparib alone) 104% | viability ([18]; at 0.00488 µM, OCI-P5x cells, with rucaparib 20 µM, 100% = cells with rucaparib alone) 100% | viability ([18]; at 0.0195 µM, OCI-C5x cells, without rucaparib) 100% | viability ([18]; at 0.0781 µM, OCI-C5x cells, with rucaparib 10 µM, 100% = cells with rucaparib alone) 103% | viability ([18]; at 0.0781 µM, OCI-C5x cells, without rucaparib) 102% | viability ([18]; at 0.313 µM, OCI-C5x cells, with rucaparib 10 µM, 100% = cells with rucaparib alone) 109% | viability ([18]; at 0.313 µM, OCI-P5x cells, with rucaparib 20 µM, 100% = cells with rucaparib alone) 100% | viability ([18]; at 1.25 µM, OCI-C5x cells, with rucaparib 10 µM, 100% = cells with rucaparib alone) 108% | viability ([18]; at 5 µM, OCI-C5x cells, with rucaparib 10 µM, 100% = cells with rucaparib alone) 112% | viability ([18]; at 5 µM, OCI-C5x cells, without rucaparib) 115%
5260 and 7730: cell count [14, 22]

CC(C)OC(=O)OCOP(=O)(CO[C@H](C)Cn1cnc2c(N)ncnc21)OCOC(=O)OC(C)C
inactive: nuclear beta-catenin stimulation ([1]; at 10 µM) 6.3% | insulin secretion stimulation [2] 13.8% | viability decrease [3] 2.2% | GLP1 secretion stimulation [5] -1.8% | inhibition of viability [6] 32.1% | viability decrease (inhibition) [7] 22.7% | viability decrease (inhibition) [8] 47.8% | outcome [17] | outcome [9] | outcome [11]
active: tube area decrease [4] 65.2%
3%: nuclear beta-catenin stimulation ([1]; stimulation, at 2 µM)

Cc1nnc(C(=O)NC(C)(C)c2nc(C(=O)NCc3ccc(F)cc3)c(O)c(=O)n2C)o1
-0.0651: z-score [15, 24]
7710: cell count [14, 21]
inactive: nuclear beta-catenin stimulation ([1]; at 10 µM) -0.2% | insulin secretion stimulation [2] 2.5% | viability decrease [3] -5.9% | tube area decrease [4] 13.9% | GLP1 secretion stimulation [5] -0.3% | inhibition of viability [6] 1% | viability decrease (inhibition) [7] 31.6% | viability decrease (inhibition) [8] 6.7% | outcome [9] | outcome [10] | outcome [11] | outcome [13] | fold change [14, 19] 0.902 | z-score [15, 23] -0.159
8560: cell count [14, 22]
1.04: fold change [14, 20]
0.5%: nuclear beta-catenin stimulation ([1]; stimulation, at 2 µM)

O=C(Nc1ccc(S(=O)(=O)N2CCOCC2)cc1)c1cc(Cl)ccc1NS(=O)(=O)c1ccc(Cl)s1
active: viability decrease [3] 118% | tube area decrease [4] 100% | GLP1 secretion stimulation [5] 39.8% | inhibition of viability [6] 124% | viability decrease (inhibition) [7] 158% | viability decrease (inhibition) [8] 101%
-0.5%: nuclear beta-catenin stimulation ([1]; stimulation, at 2 µM)
inactive: nuclear beta-catenin stimulation ([1]; at 10 µM) 0.9% | insulin secretion stimulation [2] 3.7% | outcome [10] | outcome [12] | outcome [13]
